Results from PubChem BioAssay.
Records with an inconclusive call do not appear. Activity calls are given as the source filed them.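 The calls were made as follows, unless noted: active = viability at or below 10% of carrier control in both of two separate runs; inconclusive = viability at or below 10% in only one of the two runs; inactive = the rest.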

How the values were obtained:
[1] = reducers of endogenous Her2 protein level, primary screen, SKBR3 breast tumor cells, AlphaScreen, ATP viability (AID 461;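 active = Her2 level under about 52% in both replicate screens, with viability over 70% of control, limit read from the data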;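 as to Her2 level: lower value means less Her2 protein in the cells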;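 as to viability: percent of carrier control wells set as 100% viability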); conditions: 18-24 h, measured here: SKBR3 viability, ATP luminescence, at 10 µM
[2] = target: Receptor tyrosine-protein kinase erbB-2 (Homo sapiens) (UniProt P04626); experiment: as above; conditions: 18-24 h, at 10 µM, stronger effect = lower value
Sequence of Receptor tyrosine-protein kinase erbB-2 (Homo sapiens) (P04626 whole entry, looked up): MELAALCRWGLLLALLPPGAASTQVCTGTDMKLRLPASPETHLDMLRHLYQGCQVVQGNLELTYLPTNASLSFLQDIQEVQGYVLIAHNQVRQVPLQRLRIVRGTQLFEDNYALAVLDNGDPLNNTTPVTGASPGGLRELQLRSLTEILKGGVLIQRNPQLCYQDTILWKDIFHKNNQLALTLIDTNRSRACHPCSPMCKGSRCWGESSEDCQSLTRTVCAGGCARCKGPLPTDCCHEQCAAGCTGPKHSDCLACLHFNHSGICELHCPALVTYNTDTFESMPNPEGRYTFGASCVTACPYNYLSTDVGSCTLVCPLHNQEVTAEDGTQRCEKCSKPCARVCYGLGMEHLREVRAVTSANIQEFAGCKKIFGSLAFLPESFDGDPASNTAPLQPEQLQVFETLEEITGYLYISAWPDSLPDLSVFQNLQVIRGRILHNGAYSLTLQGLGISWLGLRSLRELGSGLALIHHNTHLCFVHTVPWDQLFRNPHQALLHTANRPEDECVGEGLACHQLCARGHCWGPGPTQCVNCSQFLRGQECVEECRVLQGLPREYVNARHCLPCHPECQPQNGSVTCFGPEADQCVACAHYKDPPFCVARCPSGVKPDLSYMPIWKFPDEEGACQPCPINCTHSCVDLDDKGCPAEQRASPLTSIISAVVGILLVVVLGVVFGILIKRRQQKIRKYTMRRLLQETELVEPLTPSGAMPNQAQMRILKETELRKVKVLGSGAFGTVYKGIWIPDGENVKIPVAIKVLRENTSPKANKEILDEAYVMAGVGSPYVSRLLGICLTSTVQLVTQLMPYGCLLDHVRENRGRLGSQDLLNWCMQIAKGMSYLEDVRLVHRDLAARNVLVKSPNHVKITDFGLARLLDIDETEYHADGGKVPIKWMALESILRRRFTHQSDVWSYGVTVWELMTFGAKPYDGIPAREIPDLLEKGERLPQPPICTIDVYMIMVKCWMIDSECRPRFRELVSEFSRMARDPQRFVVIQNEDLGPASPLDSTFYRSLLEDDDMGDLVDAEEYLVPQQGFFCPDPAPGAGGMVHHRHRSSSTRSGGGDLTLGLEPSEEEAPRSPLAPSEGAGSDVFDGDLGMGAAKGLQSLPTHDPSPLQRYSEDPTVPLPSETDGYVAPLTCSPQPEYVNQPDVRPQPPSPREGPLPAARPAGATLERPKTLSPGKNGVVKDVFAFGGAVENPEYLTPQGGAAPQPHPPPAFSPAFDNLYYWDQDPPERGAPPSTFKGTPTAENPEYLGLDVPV

[3] = SK-BR-3 cell growth inhibitors, pilot screen, 24 h, human (AID 572); conditions: SK-BR-3 viability, CellTiter-Glo luminescence, at 10 µM, stronger effect = lower value;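 also: compound exposure lasted between 18 and 24 h rather than exactly 24 h; 100% = carrier-treated control wells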
[4] = HUVEC growth inhibition – cell-based, human, primary screen (AID 575;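 active = viability at or below 30% in both replicate assays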;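 also: 100% = median of untreated cell wells with 0.1% DMSO on each plate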); conditions: HUVEC proliferation, CellTiter-Glo luminescence, 72 h; at 10 µM; stronger effect = lower value
[5] = growth inhibitors of H69AR lung tumor, primary screen, human, duplicate replicates (AID 580;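 active = viability at or under a set limit in both replicates, limit being median viability minus 3 SD, cut at about 48% in these data, passing the limit was not always enough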;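 also: 100% = mean luminescence of untreated wells and 0% = no signal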); conditions: H69AR lung tumor cells viability, ATP luminescence, 72 h; at 10 µM; stronger effect = lower value
[6] = reversal of MRP1-mediated doxorubicin resistance, pilot screen, H69AR cells, doxorubicin co-treatment (AID 601;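 active = viability loss from added drug above about 55%, and viability with drug at most 40%, in both replicates, limit read from the data, passing the limit was not always enough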); conditions: CellTiter-Glo, 72 h, at 10 µM; for differential viability (reversal): stronger effect = higher value
[7] = 384-well plate pilot, post-Golgi transport modulator project, inhibition of yeast transport mutant growth (AID 636; in the data active = inhibition above about 31%); conditions: absorbance 615 nm, about 18 h, stronger effect = higher value
[8] = growth suppression of yeast trafficking mutant, preliminary HTS, modulators of trafficking downstream of Golgi apparatus project, 1536-format plate, OD 615 nm (AID 637; in the data active = inhibition above about 30%); conditions: yeast transport mutant growth, absorbance 615 nm, 18 h; stronger effect = higher value
[9] = OD615 S. cerevisiae growth inhibition, permissive medium, pilot counter-assay, permissive growth control for S. cerevisiae lifespan shortening project (AID 705;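 active = growth inhibition above 25% in both replicates, a cutoff set 3 SD above the mean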); conditions: OD615, 24 h, at 10 µM, stronger effect = higher value
[10] = Restrictive medium S. cerevisiae growth inhibition, OD615, pilot screen of yeast lifespan reduction project, restrictive growth control (AID 706;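 active = growth inhibition above a set limit, 3 SD over mean compound inhibition, in both replicates, cut at about 43% in these data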;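 also: modified DeaD lifespan yeast strain shifted to restrictive glucose medium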); conditions: OD615, 48 h, at 10 µM, stronger effect = higher value
[11] = viability gain of MRP-1-high H69AR cells under doxorubicin, pilot screen, MRP-1 activator project, CellTiter-Glo, duplicate (AID 807;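 active = viability increase at or above a cutoff of the median across tested compounds plus 3 SD, cut at about 8.5% in these data, passing the limit was not always enough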;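 also: compound pretreatment 18-22 h then 72 h combined with doxorubicin; 0% = doxorubicin alone and 100% = vehicle without doxorubicin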); conditions: H69AR viability with doxorubicin, CellTiter-Glo luminescence; at 10 µM; stronger effect = higher value
[12] = growth suppression of beta-catenin knockout HCT116, pilot screen, human colon tumor cells (AID 823;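 active = cell viability at or below a set limit in both duplicate runs, the limit being the all-compound median minus 4 SD, cut at about 23% in these data, passing the limit was not always enough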;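 also: 0% = wells killed by 20 µM Hyamine and 100% = untreated DMSO cell wells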); conditions: CellTiter-Glo, 60 h, at 10 µM, stronger effect = lower value
[13] = inhibitors of the yeast RAM network, pilot screen, dse1pr::URA3 reporter, 5-FOA selection (AID 869;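 active = inhibition over a set limit, the all-compound mean plus 3 SD, in both replicate runs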;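 also: 0% = DMSO wells with no growth and 100% = 10 µM 1-NA-PP1 with full growth; RAM network block rescues cells from 5-FOA so hits raise OD615 growth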); conditions: S. cerevisiae dse1pr::URA3 5-FOA growth, OD615, 2 d; at 10 µM; stronger effect = higher value; strain carries analog-sensitive mutant Cbk1 kinase
[14] = growth suppression of PTEN-deleted HCT116, pilot screen, cell-based, HCT116 clonal line, CellTiter-Glo (AID 824;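 active = viability at or below 27.92% in each of two runs, the all-compound median minus 4 SD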;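 also: 0% = 20 µM Hyamine control and 100% = vehicle cell control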); conditions: 60 h, at 10 µM, stronger effect = lower value
[15] = H69AR cells + 2 uM doxorubicin, measured here: viability with 2 uM doxorubicin, stronger effect = lower value
[16] = H69AR cells, compound alone cytotoxicity

N#Cc1c(NC(=O)COC(=O)C2CC3C=CC2C3)oc(-c2ccccc2)c1-c1ccccc1 (stereo not given)
viability [1]: 106%
Her2 level [2]: 80% (inactive)
viability [3]: 106% (inactive)
viability [4]: 78.1% (inactive)
viability [5]: 44.6% (active)
differential viability (reversal) ([6]; H69AR cells + 2 uM doxorubicin): -23.4% (inactive)
viability [6, 15]: 68.1%
viability [6, 16]: 44.6%
inhibition [7]: -0.26% (inactive)
inhibition [8]: -0.36% (inactive)
growth inhibition [9]: -17.5% (inactive)
growth inhibition [10]: -14.6% (inactive)
viability increase [11]: -5.47% (inactive)
viability [12]: 92.3% (inactive)
inhibition [13]: 3.41% (inactive)

CCc1nc(N)nc(N)c1-c1ccc(Cl)cc1
viability [1]: 103%
Her2 level [2]: 79% (inactive)
viability [3]: 103% (inactive)
viability [4]: 117% (inactive)
differential viability (reversal) ([6]; H69AR cells + 2 uM doxorubicin): -59.9% (inactive)
viability [6, 15]: 95.8%
viability [6, 16]: 35.9%

C=CCSc1nnc2n(-c3ccccc3OC)c(=O)c3c4c(sc3n12)CCC4
viability [1]: 83.5%
Her2 level [2]: 100% (inactive)
viability [3]: 83.5% (inactive)
viability [4]: 79.9% (inactive)
viability [5]: 89.1% (inactive)
inhibition [7]: -0.67% (inactive)
inhibition [8]: -0.95% (inactive)

CCOC(=O)C1CCCN(c2c(Nc3ccc(C)c(C)c3)c(=O)c2=O)C1 (stereo not given)
viability [1]: 84%
Her2 level [2]: 99% (inactive)
viability [3]: 84% (inactive)
viability [4]: 91.7% (inactive)
viability [5]: 87.6% (inactive)
inhibition [7]: 0% (inactive)
inhibition [8]: -4.43% (inactive)

Cc1csc(NC(=O)CSc2nnc(Cc3cccn3C)n2-c2ccc(F)cc2)n1
viability [1]: 77.5%
Her2 level [2]: 94% (inactive)
viability [3]: 77.5% (inactive)
viability [4]: 84.8% (inactive)
viability [5]: 89.8% (inactive)
differential viability (reversal) ([6]; H69AR cells + 2 uM doxorubicin): 1.05% (inactive)
viability [6, 15]: 88.8%
viability [6, 16]: 89.8%
inhibition [7]: 4.67% (inactive)
inhibition [8]: -1.64% (inactive)
growth inhibition [9]: -9.58% (inactive)
growth inhibition [10]: -0.31% (inactive)
viability increase [11]: -2.25% (inactive)
viability [12]: 94% (inactive)
viability [14]: 95.5% (inactive)
inhibition [13]: 4.11% (inactive)

CC12COC3(C(=O)Nc4ccc(Cl)cn4)CC1CCC32C (stereo not given)
viability [1]: 72%
Her2 level [2]: 112% (inactive)
viability [3]: 72% (inactive)
viability [4]: 82.9% (inactive)
viability [5]: 94.6% (inactive)
differential viability (reversal) ([6]; H69AR cells + 2 uM doxorubicin): 9.46% (inactive)
viability [6, 15]: 85.1%
viability [6, 16]: 94.6%
inhibition [7]: 0% (inactive)
inhibition [8]: -10% (inactive)
growth inhibition [9]: -15.9% (inactive)
growth inhibition [10]: -9.37% (inactive)
viability increase [11]: -0.46% (inactive)
viability [12]: 85.3% (inactive)
viability [14]: 85.7% (inactive)
inhibition [13]: 0.735% (inactive)

CCn1c(SCC(=O)Nc2ccc3c(c2)OCO3)nc2c(c1=O)SC(C)C2 (stereo not given)
viability [1]: 92.5%
Her2 level [2]: 102% (inactive)
viability [3]: 92.5% (inactive)
viability [4]: 81% (inactive)
viability [5]: 84.7% (inactive)
differential viability (reversal) ([6]; H69AR cells + 2 uM doxorubicin): 1.51% (inactive)
viability [6, 15]: 83.2%
viability [6, 16]: 84.7%
inhibition [7]: -4.67% (inactive)
inhibition [8]: -2% (inactive)
growth inhibition [9]: -7.09% (inactive)
growth inhibition [10]: -23.1% (inactive)
viability increase [11]: -2.42% (inactive)
viability [12]: 99.9% (inactive)
viability [14]: 96.8% (inactive)
inhibition [13]: 1.63% (inactive)

Clc1ccc(C2Nc3ccccc3-n3cccc32)cc1 (stereo not given)
viability [1]: 92%
Her2 level [2]: 82% (inactive)
viability [3]: 92% (inactive)
viability [4]: 60.8% (inactive)
viability [5]: 66.7% (inactive)
differential viability (reversal) ([6]; H69AR cells + 2 uM doxorubicin): -9.2% (inactive)
viability [6, 15]: 75.9%
viability [6, 16]: 66.7%
inhibition [7]: -3.87% (inactive)
inhibition [8]: 7% (inactive)
growth inhibition [9]: -26% (inactive)
growth inhibition [10]: -13.6% (inactive)
viability increase [11]: -4.67% (inactive)
viability [12]: 82.8% (inactive)
viability [14]: 81.3% (inactive)
inhibition [13]: 3.41% (inactive)

Cn1c(=O)n(Cc2ccccc2)c(=O)c2c1nc(NCC1CCCO1)n2Cc1ccccc1 (stereo not given)
viability [1]: 81.5%
Her2 level [2]: 103% (inactive)
viability [3]: 81.5% (inactive)
viability [4]: 74.4% (inactive)
viability [5]: 73.3% (inactive)
inhibition [7]: 0.79% (inactive)
inhibition [8]: -0.18% (inactive)

Cc1ccc(CCNC(=O)C2CCCN2S(=O)(=O)c2ccc3c(c2)CCC(=O)N3)cc1 (stereo not given)
viability [1]: 87.5%
Her2 level [2]: 93.5% (inactive)
viability [3]: 87.5% (inactive)
viability [4]: 91.8% (inactive)
viability [5]: 101% (inactive)
differential viability (reversal) ([6]; H69AR cells + 2 uM doxorubicin): 4.97% (inactive)
viability [6, 15]: 96.2%
viability [6, 16]: 101%
inhibition [7]: -1.33% (inactive)
inhibition [8]: 11.2% (inactive)
growth inhibition [9]: -8.07% (inactive)
growth inhibition [10]: -8.79% (inactive)
viability increase [11]: 3.43% (inactive)
viability [12]: 101% (inactive)
viability [14]: 98.8% (inactive)
inhibition [13]: 2% (inactive)

COc1ccc(-c2nc(CS(=O)CC(=O)N3CCCC3)c(C)o2)cc1 (stereo not given)
viability [1]: 92.5%
Her2 level [2]: 91% (inactive)
viability [3]: 92.5% (inactive)
viability [4]: 80.8% (inactive)
viability [5]: 83.9% (inactive)
differential viability (reversal) ([6]; H69AR cells + 2 uM doxorubicin): 2.07% (inactive)
viability [6, 15]: 81.8%
viability [6, 16]: 83.9%
inhibition [7]: -2.67% (inactive)
inhibition [8]: 3.77% (inactive)
growth inhibition [9]: -4.09% (inactive)
growth inhibition [10]: 5.46% (inactive)
viability increase [11]: -2.14% (inactive)
viability [12]: 91.8% (inactive)
viability [14]: 90.7% (inactive)
inhibition [13]: 2.27% (inactive)

Cc1[nH]c2ccccc2c1Cc1nnc(SCC(=O)NCc2ccco2)o1
viability [1]: 93%
Her2 level [2]: 93% (inactive)
viability [3]: 93% (inactive)
viability [4]: 97.5% (inactive)
viability [5]: 93.7% (inactive)
differential viability (reversal) ([6]; H69AR cells + 2 uM doxorubicin): 8% (inactive)
viability [6, 15]: 85.7%
viability [6, 16]: 93.7%
inhibition [7]: 1.6% (inactive)
inhibition [8]: -2.17% (inactive)
growth inhibition [9]: -12.4% (inactive)
growth inhibition [10]: 12.7% (inactive)
viability increase [11]: -3.96% (inactive)
viability [12]: 103% (inactive)
viability [14]: 95.5% (inactive)
inhibition [13]: 2.85% (inactive)
